# Results published in ChEMBL document CHEMBL5606460, “ASAP - DENV-2 NS2B-NS3 protease fluorescence single point” (2024).
# Screen size: about 2,000 compounds; about 110 (5.5%) showed an effect of 50% or more. This excerpt belongs to a sample that is enriched for strong results.
# Target: Genome polyprotein (dengue virus type 2) (UniProt P29990)
# [1] = Thailand/16681/1984, Concentration 25.0 uM, Number of replicates 1.0
smiles,measurement,setting,value
Cc1cc(CO)c2cccc(NC(=O)[C@@H]3CCCC[C@H]3N)c2n1,inhibition,"Thailand/16681/1984, Concentration 49.95 uM, Number of replicates 2.0, Standard deviation 4.042326157041073 %",-9.54%
Cc1cc(CO)c2cccc(NC(=O)[C@@H]3CC(=O)CCN3)c2n1,inhibition,"Thailand/16681/1984, Concentration 49.95 uM, Number of replicates 2.0, Standard deviation 1.684279261738791 %",1.29%
same,inhibition,"Thailand/16681/1984, Concentration 99.9 uM, Number of replicates 2.0, Standard deviation 1.6842793565692 %",-1.57%
CN(CCc1ccccc1F)C(=O)C1CCN(c2ccc(C=O)cc2)CC1,inhibition,[1],13.4%
O=Cc1ccc(N2CCC(C(=O)Nc3ccc([N+](=O)[O-])c4ccccc34)CC2)cc1,inhibition,[1],13.5%
CN(Cc1nc2ccsc2c(=O)[nH]1)C(=O)C1CCN(c2ccc(C=O)cc2)CC1,inhibition,[1],11.8%
O=Cc1ccc(N2CCC(C(=O)N[C@H](c3ccccc3)C(F)(F)F)CC2)cc1,inhibition,[1],13.1%
Cc1cc(CO)c2cccc(Cc3cccc(C(=O)Nc4cc(C)on4)c3)c2n1,inhibition,"Thailand/16681/1984, Concentration 49.95 uM, Number of replicates 2.0, Standard deviation 1.544383261062021 %",29.6%
same,inhibition,"Thailand/16681/1984, Concentration 99.9 uM, Number of replicates 2.0, Standard deviation 16.942938692438737 %",63.9%
Cc1cc(CO)c2cccc(CC(=O)Nc3cc(C)[nH]n3)c2n1,inhibition,"Thailand/16681/1984, Concentration 49.95 uM, Number of replicates 2.0, Standard deviation 0.6660500187655393 %",4.74%
same,inhibition,"Thailand/16681/1984, Concentration 99.9 uM, Number of replicates 2.0, Standard deviation 2.9944546877986085 %",12.6%
Cc1cc(CO)c2cccc(CC(=O)NCc3c(C)noc3C)c2n1,inhibition,"Thailand/16681/1984, Concentration 49.95 uM, Number of replicates 2.0, Standard deviation 0.8979901952671747 %",-6.95%
same,inhibition,"Thailand/16681/1984, Concentration 99.9 uM, Number of replicates 2.0, Standard deviation 0.7380557178102791 %",-7.49%
Cc1cc(CO)c2cccc(CC(=O)Nc3cc(C)on3)c2n1,inhibition,"Thailand/16681/1984, Concentration 49.95 uM, Number of replicates 2.0, Standard deviation 0.056769444720657654 %",98.7%
same,inhibition,"Thailand/16681/1984, Concentration 99.9 uM, Number of replicates 2.0, Standard deviation 0.01177144620169866 %",99.4%
Cc1cc(CO)c2cccc(Cc3ccccc3C(=O)Nc3cc(C)on3)c2n1,inhibition,"Thailand/16681/1984, Concentration 49.95 uM, Number of replicates 2.0, Standard deviation 1.5788782649320652 %",8.61%
same,inhibition,"Thailand/16681/1984, Concentration 99.9 uM, Number of replicates 2.0, Standard deviation 0.4297535440018178 %",25.7%
Cc1cc(CO)c2cccc(Cc3cccc(C(=O)Nc4cc(C)[nH]n4)c3)c2n1,inhibition,"Thailand/16681/1984, Concentration 49.95 uM, Number of replicates 2.0, Standard deviation 1.9137700846759278 %",0.711%
same,inhibition,"Thailand/16681/1984, Concentration 99.9 uM, Number of replicates 2.0, Standard deviation 1.69961162141419 %",3.33%
COc1ccc(-c2cc(NC(=O)C3CCN(c4ccc(C=O)cc4)CC3)[nH]n2)cc1,inhibition,[1],0.343%
c1cnc2c(C3CCN(Cc4cscn4)CC3)c[nH]c2c1,inhibition,"Thailand/16681/1984, Concentration 49.5 uM, Number of replicates 2.0, Standard deviation 1.714470745737797 %",-3.42%
same,inhibition,"Thailand/16681/1984, Concentration 99.01 uM, Number of replicates 2.0, Standard deviation 2.482934234636928 %",-3.54%
same,inhibition,"Thailand/16681/1984, Concentration 198.0 uM, Number of replicates 2.0, Standard deviation 1.6201369950511377 %",-3.14%
C[C@@H](Cc1ccc(O)cc1)NC(=O)C1CCN(c2ccc(C=O)cc2)CC1,inhibition,[1],12.7%
Cc1cc(CO)c2cccc(CC(=O)N3CC4(CCCOC4)C3)c2n1,inhibition,"Thailand/16681/1984, Concentration 49.95 uM, Number of replicates 2.0, Standard deviation 0.772673116128399 %",-6.59%
same,inhibition,"Thailand/16681/1984, Concentration 99.9 uM, Number of replicates 2.0, Standard deviation 1.1105448445025274 %",-6.27%
CC(C)(CO)NC(=O)c1cc(Cl)cc(NC(=O)c2cc(-c3ccc(Cl)cc3)n[nH]2)c1,inhibition,"Thailand/16681/1984, Concentration 49.5 uM, Number of replicates 2.0, Standard deviation 0.12694171370832513 %",1.06%
same,inhibition,"Thailand/16681/1984, Concentration 99.01 uM, Number of replicates 2.0, Standard deviation 0.3683389265193805 %",1.45%
same,inhibition,"Thailand/16681/1984, Concentration 198.0 uM, Number of replicates 2.0, Standard deviation 0.21850629000727306 %",2.52%
Cc1cc(CO)c2cccc(C[C@H](NC(=O)C(=O)c3ccco3)C(=O)O)c2n1,inhibition,"Thailand/16681/1984, Concentration 49.95 uM, Number of replicates 2.0, Standard deviation 2.1984135254678594 %",1.13%
same,inhibition,"Thailand/16681/1984, Concentration 99.9 uM, Number of replicates 2.0, Standard deviation 0.8113996635889369 %",5.56%
c1ccc2c(CN3CCC(c4c[nH]c5cccnc45)CC3)n[nH]c2c1,inhibition,"Thailand/16681/1984, Concentration 49.5 uM, Number of replicates 2.0, Standard deviation 0.8795107409501791 %",2.18%
same,inhibition,"Thailand/16681/1984, Concentration 99.01 uM, Number of replicates 2.0, Standard deviation 0.8626664157680123 %",3.05%
same,inhibition,"Thailand/16681/1984, Concentration 198.0 uM, Number of replicates 2.0, Standard deviation 1.2603111418750788 %",5.34%
Cc1cc(CO)c2cccc(C[C@H](NC(=O)C[C@H]3CCCN3)C(=O)O)c2n1,inhibition,"Thailand/16681/1984, Concentration 49.95 uM, Number of replicates 2.0, Standard deviation 0.0013512279632592627 %",3.5%
same,inhibition,"Thailand/16681/1984, Concentration 99.9 uM, Number of replicates 2.0, Standard deviation 1.378906641613337 %",9%
Cc1cnccc1NC(=O)c1cc(C2CCC2)n(C)c1C,inhibition,"Thailand/16681/1984, Concentration 49.5 uM, Number of replicates 2.0, Standard deviation 0.7067686370209446 %",0.618%
same,inhibition,"Thailand/16681/1984, Concentration 99.01 uM, Number of replicates 2.0, Standard deviation 0.7459418989288495 %",1.95%
same,inhibition,"Thailand/16681/1984, Concentration 198.0 uM, Number of replicates 2.0, Standard deviation 0.11875700646175207 %",4.33%
CCc1ccc(-c2nc3c(C(=O)Nc4ccc5c(c4)CNC5)cc(Cl)cc3[nH]2)cc1,inhibition,"Thailand/16681/1984, Concentration 99.5 uM, Number of replicates 2.0, Standard deviation 0.07636874080258764 %",91.5%
same,inhibition,"Thailand/16681/1984, Concentration 295.6 uM, Number of replicates 2.0, Standard deviation 0.5542721932424032 %",83.9%
